# High-throughput results from PubChem.
# Shown is part of a subset that was picked to be rich in hits.
# Cruzain Triton: blocks cruzain activity in presence of Triton detergent | actives 0.43% (n = 200,000) | Potency, µM, for inactives: max response, negative = inhibition, hits mostly inhibitors | purified cruzain, Z-FR-AMC fluorescence, 0.01% Triton;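 also: plate controls were neutral wells for no effect and buffer without enzyme for full effect; nearly all actives have a fitted effect of over 40% in size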
# Target sequence (P25779 123-467 limits assumed): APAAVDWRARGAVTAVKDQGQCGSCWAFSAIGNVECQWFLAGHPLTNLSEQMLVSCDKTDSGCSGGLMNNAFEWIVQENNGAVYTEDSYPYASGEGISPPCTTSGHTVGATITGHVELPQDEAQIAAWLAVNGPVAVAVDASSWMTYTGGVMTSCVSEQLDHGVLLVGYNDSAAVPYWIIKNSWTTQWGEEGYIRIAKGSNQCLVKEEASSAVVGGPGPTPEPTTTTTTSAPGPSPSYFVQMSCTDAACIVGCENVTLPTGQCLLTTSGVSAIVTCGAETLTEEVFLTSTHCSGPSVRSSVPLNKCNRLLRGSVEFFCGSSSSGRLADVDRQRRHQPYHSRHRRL
#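 Compounds were screened in titration against cruzain (1.5 nM) with 0.01% Triton X-100 to counter colloidal aggregation. Activity was the AMC fluorescence increase over 60 s after adding 2 uM Z-FR-AMC at pH 5.5.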
# NS1 function inh: inhibitors of influenza NS1 protein function; actives 0.4% (n = 270,000); Potency, µM (highest dose often 46.1 µM), for the others: at the highest dose activity, positive = more growth; calls by dose curve; also: actives are rising curves; nearly all actives have a fitted effect of over 50% in size
#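 In this qHTS, NS1 from influenza A is expressed in budding yeast, where it slows growth. Cells are switched from glucose to 2% galactose medium (pH 6.0, -URA), treated with compound, and growth recovery is read at OD600.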
# Cruzain noTriton: inhibitors of Trypanosoma cruzi cruzain without detergent | P25779 | purified cruzain, Z-FR-AMC fluorescence, no detergent | Potency, µM, for inactives: max response, negative = inhibition, actives largely listed as inhibitors | actives 2.3% (n = 200,000);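 also: plate controls were enzyme without inhibitor for no effect and buffer without enzyme for full effect; nearly all actives have a fitted effect of over 40% in size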
#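 Purified cruzain at 1.5 nM, pre-incubated 15 min with compound at room temperature in 100 mM sodium acetate pH 5.5, 5 mM DTT, 0.00005% Triton X-100. Reaction started with 2 uM Z-FR-AMC; AMC fluorescence increase over 60 s gives rate.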
# * marks the source's active call; other numbers are inactive results; ? = inconclusive; / = no result given. Unless noted, calls follow the shape of the dose curve; as a rule, active = well fitted curve in the direction sought with a large enough effect; inconclusive = small, poorly fitted or top-dose-only effect, or another doubt; inactive = no such curve, though single readings can be large; an effect the other way counts as inactive or inconclusive. Potency is read from the fitted curve at half-maximal effect.
SMILES,Cruzain Triton,NS1 function inh,Cruzain noTriton
Cc1ccc(C(=O)NCCc2nc3ccccc3[nH]2)cc1[N+](=O)[O-],4.47µM*,-3.7%,15.6%
Cc1cccc(OCC(=O)NC(Cc2ccccc2)C(=O)O)c1 (stereo unspecified),-2.5%,6.6%,4.4%
Cc1ccc(NC(=O)C2CCN(S(=O)(=O)c3ccc4[nH]c5c(c4c3)CCCCC5)CC2)cc1,0.0%,/,12.6µM*
COc1ccc(/C=C2/N=C(SCC(=O)Nc3cc(C)on3)N(c3ccccc3)C2=O)cc1,3.2%,-1.8%,22.5%
O=C(O)c1cccc(Oc2cccc(Cl)n2)c1,/,-0.3%,/
O=C(O)c1ccc(/C=N/NC(=O)c2ccc(CN3c4cccc5cccc(c45)S3(=O)=O)cc2)cc1,/,14.8%,/
Cc1ccc(NC(=O)CN2C(=O)/C(=C\c3cccs3)SC2=S)cc1,-3.9%,3.8%,5.01µM*
CS(=O)(=O)c1ccc2nc(NC(=O)Nc3ccc(Cl)c(Cl)c3)sc2c1,-7.7%,?,10µM*
C=CCSc1nnc2c(n1)OC=Nc1ccc(Br)cc1-2,-5.4%,-26.6%,25.1µM*
O=C(Nc1ccc(Cl)cc1)Nc1nnc(Cc2ccc([N+](=O)[O-])cc2)s1,-1.9%,-4.0%,7.94µM*
CC(C)C(NC(=O)OCc1ccccc1)C(=O)O (stereo unspecified),6.6%,5.9%,-2.1%
CCCn1c(=O)n(CC(=O)NCC2CCCO2)c(=O)c2c3c(sc21)COC(C)(C)C3 (stereo unspecified),/,4.3%,/
Cc1ccc(-c2cc(NC(=O)COc3ccc(Cl)cc3C)on2)cc1,-1.3%,/,10µM*
CCOC(=O)C(C)Oc1cc(Cl)c(C=O)cc1OC (stereo unspecified),/,7.1%,/
CC(=O)Nc1ccc(Nc2nc(-c3sc(C)nc3C)cs2)cc1,/,10.0%,/
O=C(CSc1ncccn1)NN=C1CCCCCCC1,-1.8%,7.0%,-0.2%
COc1ccc(-c2c(C#N)c(SCC(=O)Nc3ccccc3C)nc(C)c2C(=O)Nc2ccc(Cl)cc2)cc1,5.7%,/,-20.9%
CCCCCc1ccc(-c2ccc(Br)cc2)nc1,0.5%,/,-3.4%
O=C(CSc1ncnc2sc3c(c12)CCCC3)N1CCC(c2noc3ccc(F)cc23)CC1,2.6%,3.4%,15.8µM*
CCC(C)(C)n1nnnc1C(C(C)C)N(CCCO)Cc1cc2cc(C)ccc2[nH]c1=O (stereo unspecified),2.1%,-6.7%,?
CCN(CC)C(=O)C1CCCN(Cc2ccc(N(C)C)cc2)C1 (stereo unspecified),2.8%,-0.7%,3.1%
COC(=O)c1ccc(CSc2nc3scc(-c4cccs4)c3c(=O)[nH]2)o1,-7.0%,-6.6%,15.8µM*
O=C(NCc1ccco1)c1nc2c(nnn2Cc2ccccc2Cl)c(=O)[nH]1,-3.7%,10.9%,-25.3%
Cc1ccc(-c2csc(-c3c(N)c(C(=O)c4ccc5c(c4)OCO5)n4ccccc34)n2)cc1,-1.6%,/,?
Cc1ccc(NC(=O)c2nnn(Cc3ccccc3)c2N)cc1C,-0.1%,/,-7.5%
SMILES,Cruzain Triton,NS1 function inh,Cruzain noTriton
COc1cccc2c1cc1c(=O)n(CC(=O)NC3CCCCC3)nc(C)n12,1.0%,4.3%,3.1%
CC(C)(CNS(=O)(=O)c1ccc(F)cc1)CNS(=O)(=O)c1ccc(F)cc1,-3.1%,15.6%,-9.8%
CC(=O)Nc1ccc(Sc2ccccc2C(=O)O)cc1,/,2.7%,/
COc1ccccc1/C=N/N1C(=O)C(CC(=O)Nc2ccc([N+](=O)[O-])cc2OC)SC1=Nc1cccc(C)c1C (stereo unspecified),/,7.7%,/
CCCn1c(NC(=S)Nc2ccccc2)nc2ccccc21,3.8%,-30.8%,6.3%
Nc1c(C(=O)NC2CCCC2)sc2nc(-c3cccs3)ccc12,-3.6%,1.3%,25.1µM*
CCCc1nc(NC(C)=O)c(C#N)c(-c2ccco2)c1CC,-2.7%,0.5%,11.1%
Cn1cc(Cl)c(C(=O)OCC(=O)Nc2nc(-c3ccc(Br)cc3)cs2)n1,-5.7%,0.3%,31.6µM*
O=C(Nc1ccc(Cl)cc1)[C@@H]1[C@@H]2C(=O)N(c3cccc(F)c3)C(=O)[C@@H]2[C@H]2C=CC=NN21,/,11.3%,/
CCSc1nc2c([nH]c3ccccc32)c(=O)n1C,4.4%,2.6%,12.6µM*
COc1ccc(C2=NS(=O)(=O)N(C)C(C(=O)Nc3ccc(C)cc3)=C2)cc1,/,1.3%,/
COc1ccc(-c2oc3ncn4nc(COc5ccccc5)nc4c3c2-c2ccc(OC)cc2)cc1,-9.8%,13.1%,3.98µM*
CCC(=O)N=c1n(C)c2ccccc2n1CCOc1ccccc1,3.1%,16.0%,3.0%
Cc1nn(-c2ccccc2)c(N2CCCCC2)c1/C=N/O,0.7%,-3.1%,-9.1%
O=C(CSc1nnc(-c2cccc(S(=O)(=O)N3CCCCC3)c2)o1)c1ccc[nH]1,-0.3%,-8.2%,15.8µM*
COc1ccccc1Cc1nc2ccccc2nc1SCC(=O)Nc1cc(Cl)ccc1OC,0.4%,/,?
COc1ccc(-c2noc(-c3ccc(NCc4cccnc4)c([N+](=O)[O-])c3)n2)cc1OC,-0.2%,/,25.9%
Cc1ccc(C(=O)NCC(=O)OCC(=O)Nc2ncc(C(F)(F)F)cc2Cl)cc1,7.08µM*,13.7%,6.31µM*
Cc1ccn2cc(-c3ccc(S(=O)(=O)N4CCOCC4)cc3)nc2c1,28.2µM*,?,?
COc1cc(/C=N/NC(=O)COc2c(C)cc([N+](=O)[O-])cc2C)ccc1OC(=O)c1ccccc1,-4.7%,13.5%,25.1µM*
COc1ccc(CC(=O)N2CCc3c([nH]c4ccccc34)C2c2ccc(SC)cc2)cc1 (stereo unspecified),3.8%,/,25.1µM*
O=C(Nc1ccc2nc(-c3ccccc3)[nH]c2c1)c1ccco1,-1.6%,-10.5%,-29.2%
CCOC(=O)N1CCN(C2CC(=O)N(c3ccc(C)cc3)C2=O)CC1 (stereo unspecified),6.6%,-14.1%,3.7%
COc1ccc2nc(N/C(N)=N/C(=S)Nc3ccc(C)c(C)c3)nc(C)c2c1,-11.9%,?,12.6µM*
CCCCc1nnc(NC(=O)CSc2nc(=O)cc(N)n2-c2ccccc2)s1,?,0.1%,?
SMILES,Cruzain Triton,NS1 function inh,Cruzain noTriton
COc1ccc(CN2CCNC(=O)C2CC(=O)NC2CC(C)(C)CC(C)(C)C2)cc1OC (stereo unspecified),/,20.9%,/
COc1cccc(N2CCN(CC(=O)Nc3nnc(-c4ccccc4)s3)CC2)c1,-2.2%,-0.4%,25.1µM*
O=[N+]([O-])c1ccccc1N/N=C\c1ccccc1F,/,-2.8%,/
COc1ccccc1OCc1nnc(SCC(=O)Nc2ccc(C)cc2)n1C,3.2%,-13.8%,7.9%
CCSc1nc(N)c(C#N)c(-c2ccco2)c1C#N,?,-20.3%,20µM*
Cc1cc(C)cc(N2Cc3ccccc3C2)c1,1.2%,6.3%,12.6µM*
Cc1c(C(=O)N2CCC(C)CC2)c(S(=O)(=O)Nc2cccc(C#N)c2)c(C)n1C,-0.9%,/,3.6%
COc1cc(/C=N/NC(N)=S)ccc1OCC(=O)Nc1ccc(C)c(C)c1,15.8µM*,20.1%,12.6µM*
CC1=C(C(=O)Nc2ccccc2C)C(c2ccncc2)n2nc(SCc3ccccc3)nc2N1 (stereo unspecified),0.4%,/,-15.8%
O=C(Nc1ccc2oc(-c3ccccc3F)nc2c1)c1ncn[nH]1,-12.7%,3.4%,19.5%
COc1cc2c(cc1OC)C1O[C@](CCCCN3C(=O)c4ccccc4C3=O)(C2)Oc2c1c(=O)oc1ccc(F)cc21,/,29.8%,/
O=C(CNC(=O)C1CCCCC1)Nc1ccccc1Cl,-1.9%,11.7%,3.9%
O=C(Nc1ncc(Cc2cccc(Cl)c2)s1)C1CCCO1 (stereo unspecified),-2.6%,-4.4%,-3.6%
Cc1ccc(-c2csc(N(CCc3ccccc3)C(=O)COc3ccccc3)n2)cc1,3.5%,20.1%,-20.5%
